Several values for one entry are separate records, joined by “and”; a condition that tells them apart may be missing. Identical values can stand only once. Results filed as inconclusive are left out. Values without a mark were called inactive. Activity calls are given as the source filed them. Unless noted, calls come from the whole dose curve; as a rule, active = well fitted curve in the direction sought with a large enough effect; inconclusive = small, poorly fitted or top-dose-only effect, or another doubt; inactive = no such curve, though single readings can be large; an effect the other way counts as inactive or inconclusive.

Assay [1] is described as follows: Primary qHTS for inhibitors of nuclear receptor binding SET domain protein 2 (NSD2) in an isogenic RCH-ACV NSD2 p.E1099K mutant (9B) (AID 1645876). Note: nearly all actives have a fitted effect of over 70% in size. A general note: Quantitative high-throughput screening tests each substance at several concentrations.
For assay [2], the target named is Cytochrome P450 2C9 (Homo sapiens) (UniProt P11712). Kind of assay: Cytochrome P450 family 2 subfamily C member 9 (CYP2C9) small molecule antagonists: luciferase biochemical (cell-free) qHTS assay (AID 1645842; active = well fitted curve in the direction sought with a large enough effect in the repeat runs; an effect the other way counts as inactive or inconclusive; note: nearly all actives have a fitted effect of over 55% in size). The method, boiled down: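 Luminescence, after 20 min with luciferin detection reagent, reflected CYP2C9 turnover during a 1 h NADPH-driven reaction at 37C. Enzyme-substrate mix contained 0.4% bovine serum albumin and was preincubated with compound 10 min at room temperature.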
Cytochrome P450 2C9 (Homo sapiens), sequence (P11712 whole entry, looked up): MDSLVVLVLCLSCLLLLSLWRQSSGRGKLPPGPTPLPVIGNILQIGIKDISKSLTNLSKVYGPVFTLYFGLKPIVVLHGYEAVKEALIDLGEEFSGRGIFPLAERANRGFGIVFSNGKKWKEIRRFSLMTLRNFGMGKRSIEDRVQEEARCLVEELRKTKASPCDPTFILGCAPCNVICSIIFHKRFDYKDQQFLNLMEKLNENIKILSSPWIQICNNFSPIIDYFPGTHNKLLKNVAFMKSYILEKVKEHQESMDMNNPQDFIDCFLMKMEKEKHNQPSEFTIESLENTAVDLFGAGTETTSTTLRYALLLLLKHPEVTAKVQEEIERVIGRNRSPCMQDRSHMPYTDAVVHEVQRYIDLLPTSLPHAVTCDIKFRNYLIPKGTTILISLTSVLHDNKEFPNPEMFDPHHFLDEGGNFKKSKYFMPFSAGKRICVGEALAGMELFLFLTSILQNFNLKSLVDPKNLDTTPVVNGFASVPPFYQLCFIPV

The nature of assay [3]: Primary qHTS for inhibitors of nuclear receptor binding SET domain protein 2 (NSD2) in an RCH-ACV wild type WT cells (2C) (AID 1645877). Note: nearly all actives have a fitted effect of over 70% in size.
% is set by controls: 0 for no effect and ±100 for the full control effect; potency is the fitted concentration of half-maximal effect.

Regarding `CC1CCC2(C)C(CC(O)C(O)C23CO3)C1(C)CCC1=CC(=O)OC1O` (centres undefined), in assay [1], the Potency entry was “inactive”.
Take `O=C(NCc1ccc(OC(F)(F)F)cc1)C1c2ccccc2C(=O)N1C1CCOCC1` (centres undefined): the Potency in assay [2] was 12 µM (active). The Potency entry in assay [1] and in assay [3] was “inactive” throughout.
Consider `CC(NCc1ccc(OCc2cccc(F)c2)cc1)C(N)=O` (centres undefined), for which the Potency entry in assay [2], in assay [1] and in assay [3] was “inactive” each time.
In the case of `COc1cc2c(cc1OC)CN(C(=O)[C@@H](NCc1ccncc1)C(C)(C)C)CC2`, the Potency in assay [2] was 1.69 µM (active). For the same molecule, the Potency result in assay [1] and in assay [3] was “inactive” in each case.
Turning to `CC1(C)CCC(C)(C)c2cc3c(cc21)Sc1ccccc1N=C3c1ccc(C(=O)O)cc1`, the Potency result in assay [2], in assay [1] and in assay [3] was “inactive” each time.
Take `Cn1c(=O)cc(N2CCCC(N)C2)n(Cc2ccccc2C#N)c1=O` (centres undefined): the Potency entry in assay [2], in assay [1] and in assay [3] was “inactive” each time.
As for `CC(=O)OCC(=O)[C@@]12OC3(CCCC3)O[C@@H]1C[C@H]1[C@@H]3CCC4=CC(=O)C=C[C@]4(C)[C@@]3(F)[C@@H](O)C[C@@]12C`, the Potency in assay [2] was 13.5 µM (active).
Take `CC1(C)CCC[C@@]2(C)[C@H]1[C@H](O)C=C1COC(=O)[C@@]12O`: the Potency entry in assay [1] and in assay [3] was “inactive” in each case.
With `CC1=C2[C@@H]([C@H](C)CC[C@H]2/C=C(\C)C(=O)O)[C@H](O)C1`, the Potency entry in assay [1] is “inactive”.
Regarding `COc1ccc([C@H]2Cc3cccc(O)c3C(=O)O2)cc1`, in assay [1], the Potency entry was “inactive”.
Take `CC(=O)OC[C@@]12[C@H](O)C[C@@H](C)[C@]3(C[C@@H](c4ccoc4)OC3=O)[C@H]1C[C@H](O)C[C@]21CO1`: the Potency result in assay [1] and in assay [3] was “inactive” throughout.
Turning to `Cc1c(CN(C)C(=O)/C=C/c2cnc3c(c2)CCC(=O)N3)oc2ccccc12`, the Potency result in assay [1] and in assay [3] was “inactive” each time.
As to `CN1C(=O)c2ccccc2NC(=O)[C@]12O[C@@H]2c1cccc(O)c1`, the Potency result in assay [1] and in assay [3] was “inactive” in each case.
Take `CC(=O)C1CCC2(C)C3=C(CCC12C)C1(C)CCC(=O)C(C)(C)C1CC3` (centres undefined): the Potency result in assay [1] was “inactive”.
`CC(C)(O)C1CC=C(C(=O)OCC2OC(Oc3c(O)cc(C(=O)O)cc3O)C(O)C(O)C2O)CC1` (centres undefined): the Potency entry in assay [1] and in assay [3] was “inactive” throughout.
In the case of `CC(C)=CCC[C@](C)(O[C@@H]1O[C@H](CO[C@@H]2OC[C@@H](O)[C@H](O)[C@H]2O)[C@@H](O)[C@H](O)[C@H]1O)[C@H]1CC[C@]2(C)[C@@H]1[C@H](O)C[C@@H]1[C@@]3(C)CC[C@H](O[C@@H]4O[C@H](CO)[C@@H](O)[C@H](O)[C@H]4O[C@@H]4O[C@H](CO)[C@@H](O)[C@H](O)[C@H]4O)C(C)(C)[C@@H]3CC[C@]12C`, the Potency result in assay [1] and in assay [3] was “inactive” throughout.
As for `CC1=CCC2C(C)(CO)CCCC2(CO)C1CO` (centres undefined), the Potency result in assay [1] and in assay [3] was “inactive” throughout.
As to `O=C(/C=C/c1ccc(O)cc1)OCC1=C[C@@H](O)[C@@H]2C=CO[C@@H](O[C@@H]3O[C@H](CO)[C@@H](O)[C@H](O)[C@H]3O)[C@H]12`, the Potency entry in assay [1] and in assay [3] was “inactive” throughout.
As for `C=C1CCC2C(C)(COC3OC(COC(=O)CC(=O)O)C(O)C(O)C3O)CCCC2(C)C1CCC1=CCOC1=O` (centres undefined), the Potency entry in assay [1] and in assay [3] was “inactive” in each case.
As to `c1ccc(Cc2ncc3c(n2)CCNCC3)cc1`, the Potency result in assay [1] and in assay [3] was “inactive” each time.
For `C[C@@H]1O[C@@H](O[C@H]2[C@H](OC(=O)[C@]34CCC(C)(C)C[C@H]3C3=CCC5[C@@]6(C)C[C@H](O)[C@H](O[C@@H]7O[C@H](CO)[C@@H](O[C@@H]8O[C@H](CO)[C@@H](O)[C@H](O)[C@H]8O)[C@H](O)[C@H]7O)[C@@](C)(CO)C6[C@H](O)C[C@@]5(C)[C@]3(C)C[C@H]4O)OC[C@H](O)[C@@H]2O)[C@H](O)[C@H](O)[C@H]1O[C@@H]1OC[C@@H](O)[C@H](O[C@@H]2OC[C@](O)(CO)[C@H]2O)[C@H]1O` (some centres undefined), in assay [1], the activity change, negative = viability loss is -3.67% [at 9.23 µM]. Moreover, the activity change, negative = cell killing in assay [3] is 2.2% [at 9.23 µM].
On to `COc1cc(/C=C/C(=O)OC2CC(C)=C(C(=O)O)/C2=C/CO[C@@H]2O[C@H](CO)[C@@H](O)[C@H](O)[C@H]2O)ccc1O` (some centres undefined), for which the Potency result in assay [1] and in assay [3] was “inactive” each time.
Take `C[C@]12CCC(=O)C=C1[C@@H](O)C[C@@H]1[C@@H]2[C@@H](O)C[C@@]2(C)[C@H]1CC[C@]2(O)C(=O)CO`: the Potency entry in assay [1] and in assay [3] was “inactive” throughout.
`COc1ccc(C2=CC(=O)OC2Cc2ccc(O)cc2)c(O)c1` (centres undefined): the Potency entry in assay [1] and in assay [3] was “inactive” in each case.
In the case of `CC(/C=C/[C@]1(O)[C@@]2(C)CO[C@@]1(C)C[C@@H](O)C2)=C\C(=O)O[C@@H]1O[C@H](CO)[C@@H](O)[C@H](O)[C@H]1O`, the Potency result in assay [1] and in assay [3] was “inactive” throughout.
In the case of `CN(NC(=O)CC(=O)NN(C)C(=S)c1ccccc1)C(=S)c1ccccc1`, the Potency was 40.9 nM (active) and 8.3 nM (active) in assay [1]; 40.9 nM (active) and 9.3 nM (active) in assay [3].
Turning to `CC1CCC(=O)CC(O)C(O)CC(=O)O1` (centres undefined), the Potency entry in assay [1] and in assay [3] was “inactive” each time.

The values above are taken from PubChem BioAssay (NCATS).
